# Screening results: PubChem, National Center for Advancing Translational Sciences (NCATS)
# Most compounds without a hit are left out; they make up all but 2.4% or so of the library.
# Prx2 Sm inh – Schistosoma Mansoni Peroxiredoxins (Prx2). Schistosoma mansoni peroxiredoxin 2 (Prx2). S. mansoni Prx2 activity coupled to TGR/GSH (TGR is thioredoxin glutathione reductase), NADPH fluorescence loss, qHTS. Potency, µM. actives 0.07% (n = 65,000). AID 448, 2006
#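 Prx2 activity was followed as the loss of NADPH fluorescence (ex 365/em 450 nm), read every 30 sec for 8 min after H2O2 start. The enzyme mix (50 nM Prx2, 25 nM TGR, GSH, NADPH; pH 7.4 phosphate buffer) was incubated with compound for 15 min at room temperature first.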
# LT uptake inh – qHTS Assay for Anthrax Lethal Toxin Internalization; AID 912, 2007; Potency, µM (highest dose often 40 µM), for inactives: top-dose activity change, negative = inhibition, usual class: inhibitors; Cells, anthrax lethal toxin internalization, FRET ratio (460/530); actives 0.67% (n = 70,000); also: % is scaled to controls: 0 for no effect and ±100 for the full control effect; nearly all actives have a fitted effect of over 50% in size
# AmpC nodet inh – Promiscuous and Specific Inhibitors of AmpC Beta-Lactamase (assay without detergent). P00811. AmpC nitrocefin hydrolysis, absorbance 480 nm, no detergent. Potency, µM (titrated, usually from 28.7 µM), for inactives: at the highest dose activity change, negative = inhibition. actives 1.8% (n = 71,000). AID 585, 2007; also: % of control where 0% means no effect
# Target sequence (P00811 whole entry, looked up): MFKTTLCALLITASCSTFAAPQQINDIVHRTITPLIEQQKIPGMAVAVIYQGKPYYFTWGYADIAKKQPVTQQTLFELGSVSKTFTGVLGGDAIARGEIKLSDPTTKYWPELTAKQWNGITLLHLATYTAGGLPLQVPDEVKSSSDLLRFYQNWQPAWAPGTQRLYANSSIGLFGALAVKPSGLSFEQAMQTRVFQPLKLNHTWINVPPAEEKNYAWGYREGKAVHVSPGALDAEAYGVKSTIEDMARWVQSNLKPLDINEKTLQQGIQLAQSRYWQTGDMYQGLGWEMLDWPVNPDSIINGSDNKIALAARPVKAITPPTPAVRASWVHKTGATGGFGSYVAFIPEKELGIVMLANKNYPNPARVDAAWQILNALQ
#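 Enzyme, pH 7.0 phosphate. Compound titrations were pre-incubated with AmpC for 15 min at room temperature before nitrocefin (stock 800 uM) addition; product formation was recorded at 480 nm every 20 s for 4 min.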
# AmpC det inh – Promiscuous and Specific Inhibitors of AmpC Beta-Lactamase (assay with detergent); actives 0.09% (n = 71,000); purified AmpC, nitrocefin hydrolysis with detergent; Potency, µM (series often up to 28.7 µM), for the others: at the top dose activity change, negative = inhibition; active = well fitted curve in the direction sought with a large enough effect; inconclusive = small, poorly fitted or top-dose-only effect; also: % is scaled to controls: 0 for no effect and ±100 for the full control effect
#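 E. coli AmpC (5.3 nM) in 20 mM phosphate pH 7.0 with 0.01% Triton X-100, preincubated 15 min RT with compound; nitrocefin (2 uL of 800 uM stock) hydrolysis followed by 480 nm absorbance every 20 s over 4 min.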
# * hit, by the source's call; u = inconclusive; x = no result shown; [ ] = dose if it differs, or a comment. Unless noted, calls follow the shape of the full dose curve. Potency is read from the fitted curve at half-maximal effect.
SMILES,Prx2 Sm inh,LT uptake inh,AmpC nodet inh,AmpC det inh
C/C(=N\O)c1ccc2c3c([nH]c2c1)CCCC3,x,10µM*,-9%,4%
COc1ccc(CNC(=O)CS(=O)Cc2nc(-c3ccc(C)cc3)oc2C)cc1 (configuration not stated),>57,-25%,114%,11%
O=C(CSCc1ccc(Cl)cc1)c1ccco1,>57,-20%,10µM*[single pt active],17%
CCS(=O)(=O)Nc1ccc2c(c1)N(C(C)=O)c1ccccc1CC2,>57,u,21%,-1%
COc1cc(OC)c(C2=NOC(C(=O)Nc3cc(C)nn3-c3ccccc3)C2)cc1Cl (configuration not stated),>57,u,78%,0%
COc1ccc(-c2coc3ccc(O[C@@H]4O[C@@H](COC(C)=O)[C@@H](OC(C)=O)[C@@H](OC(C)=O)[C@H]4OC(C)=O)c(OC(C)=O)c3c2=O)cc1,>57,-7%,71%,2%
Clc1cccc(N2CCN(Cc3nc(-c4ccccc4)no3)CC2)c1,>57,u,4µM*[single pt active],13%
Brc1ccc(Oc2cc(Br)c(Br)cc2Br)c(Br)c1,x,0.79µM*,-8%,8%
CC1(C)CC[C@]2(C(=O)O)CC[C@]3(C)C(=CC[C@@H]4[C@@]5(C)CC[C@H](O)C(C)(C)[C@@H]5CC[C@@]43C)[C@@H]2C1,>57,u,-13%,0%
CCOc1ccc(NC(=O)Cn2nnc(C(=O)NCc3ccccc3OC)c2N)cc1,>57,u,-8%,-5%
Cc1ncsc1C(=O)Nc1nc2c(s1)CCCC2,>57,11%,-1%,-1%
CCC(C)NC(=O)CS(=O)Cc1nc(-c2cccc(C)c2)oc1C (configuration not stated),>57,-3%,4µM*[single pt active],13%
COC(=O)N1CCC2(CC1)CCN(c1ccccc1)CC2,>11,7%,25%,-3%
CCN1CCN(C(=O)c2cc3c(s2)-c2ccccc2S(=O)(=O)C3)CC1,>57,-14%,4µM*[single pt active],15%
CC1=C(C(=O)O)N2C(=O)[C@@H](NC(=O)[C@@H](N)c3ccccc3)[C@@H]2SC1,x,1%[3.58 µM],-17%[12.8 µM],-2%[12.8 µM]
CCOc1ccc(-n2c(Cc3cc(=O)[nH]c(=O)[nH]3)nnc2SCC(=O)OC)cc1,>57,-10%,4µM*[single pt active],9%
COC(=O)[C@@]1(Cc2ccc(OC)cc2)[C@H]2c3cc(C(=O)N(C)C)n(Cc4cc(C)n(C)n4)c3C[C@H]2CN1C(=O)c1ccccc1,>57,-1%,164%,1%
COc1ccc(OC)c(NC(=O)C2COc3ccccc3O2)c1 (configuration not stated),x,13µM*,8%,10%
CN1C[C@@H](O)[C@@H](O)[C@@H](O)[C@@H]1CO,>57,0%,-3%,0%
CCCCNc1nc(C)nc2c1nc(-c1ccccc1)n2CC1CCCN1CC (configuration not stated),x,14%,100%,18%
COc1ccc2[nH]cc(CCNc3ccnc(-c4ccc(N(C)C)cc4)n3)c2c1,>57,7.9µM*,-6%,-4%
NC(=S)NCCC[C@@H](N)C(=O)O,>57,6%,-5%,-3%
Nc1ccc(C(=O)C[C@H](N)C(=O)O)cc1O,>57,-1%[8 µM],4%[5.75 µM],-2%[5.75 µM]
c1ccc2c(-c3nnc4n3CCCCC4)c[nH]c2c1,>57,u,-1%,0%
CCCC1C(c2ccco2)NC(c2ccco2)CC1(C)O (configuration not stated),>57,10µM*,-10%,-3%
SMILES,Prx2 Sm inh,LT uptake inh,AmpC nodet inh,AmpC det inh
CC(=O)OC1c2ccccc2C(=O)N1c1ccccc1C (configuration not stated),>57,-9%,4µM*[single pt active],15%
C=C(CC1([C@@H](NP(=O)(c2ccccc2)c2ccccc2)[C@H]2C[C@@H]2CCN(C(=O)OCC)S(=O)(=O)c2ccc(C)cc2)CC1)c1ccccc1,>57,3%,19%,3%
O=c1c2ccccc2sn1-c1ccc(S(=O)(=O)N2CCCC2)cc1,>57,0.13µM*,-6%,-5%
Cc1cc2n(n1)C(c1ccsc1)Nc1ccccc1-2 (configuration not stated),>57,-8%,10%,-5%
CCNc1ncc2nc(CCc3ccccc3)c(=O)n(C[C@H]3CCCO3)c2n1,>57,u,6%,0%
O=C(N/N=C\c1ccccc1O)c1ccccc1O,>57,u,16µM*,-1%
CCOc1ccc(N(CC(=O)NC2CCCCC2)S(=O)(=O)c2c(C)noc2C)cc1,>57,-3%,14%,6%
C[C@H](Oc1ccccc1)C(=O)N[C@@H]1C(=O)N2[C@@H]1SC(C)(C)[C@@H]2C(=O)O,>57,12%[3.58 µM],0.25µM*,0.63µM*
COc1cc(NC(=O)c2ccc(Cl)cc2)c(OC)cc1NC(=O)CN1CCOCC1,>57,13µM*,123%,1%
CCc1cc(=O)oc2cc(C)c3c(C)coc3c12,>57,-16%,-8%,-4%
C[C@H]1[C@H](NC(=O)/C(=N/OC(C)(C)C(=O)O)c2csc(N)n2)C(=O)N1S(=O)(=O)O (stereo in doubt),>57,-3%[3.58 µM],0.00079µM*,0.002µM*
CCn1c(=O)c2cc(C(=O)NCc3cccs3)sc2c2ccccc21,>57,-15%,4µM*[single pt active],15%
COc1ccc(S(=O)(=O)N(CCCN2CCCC2=O)Cc2cc3c(C)cc(C)cc3[nH]c2=O)cc1,20*,4%,178%,1%
O=C(CCSc1nnc2scc(-c3ccccc3)n12)Nc1nc(-c2ccccc2)ns1,>57,12%,5µM*,-4%
COc1ccc(N2CCN(CCCNC(=O)CC3Oc4ccc(C)cc4NC3=O)CC2)cc1 (configuration not stated),>57,u,4µM*[single pt active],13%
N#Cc1cccc(-c2nccc(NCc3cccnc3)n2)c1,>57,5%,5µM*,10µM*
COc1cc2c(cc1OC)[C@]13CCN4CC5=CCO[C@@H]6CC(=O)N2[C@@H]1[C@H]6[C@@H]5C[C@H]43,>57,u,-7%,-2%
N#Cc1ccc(CN2CC[C@@]3(CCCN(C(=O)c4ccco4)C3)C2)cc1,>57,u,80%,-3%
CC(C)C[C@H](N)C(=O)O,>57,2%[8 µM],-3%[5.75 µM],-6%[5.75 µM]
O=C(O)[C@H]1CCCC[C@@H]1C(=O)Nc1nc2ccccc2[nH]1,>57,u,2%[5.75 µM],-3%[5.75 µM]
CCCCNc1nc(C)nc2c1nc(-c1ccccc1)n2CC1CCN(C)CC1,x,3%,56%,17%
CC[C@H](CO)NC(=O)[C@@H]1C=C2c3cccc4c3c(cn4C)C[C@@H]2N(C)C1,>57,-2%,13%,-1%
Cn1c(=O)c(-c2cccs2)nc2cnc(OCc3ccccc3)nc21,>57,-5%,5%,-4%
CC(C)(C)OC(=O)NCCc1nnc(S(=O)(=O)Cc2ccc(Cl)cc2Cl)o1,>57,u,0.04µM*,0.016µM*
CCCc1cc(C(=O)Nc2sc3c(c2C(=O)OCC)CCCC3)no1,>57,-12%,4µM*[single pt active],8%
Cc1ccc(-n2nnc3ccccc3c2=O)cc1C,x,13µM*,18%,-3%
CC(=O)c1cccc(NC(=O)c2cnn3ccccc23)c1,>57,13%,4µM*[single pt active],10%
